Consider 13 compounds from PubChem BioAssay.

Assay [1] in a line: liver-stage malaria parasite growth inhibition, primary screen, cell-based, HepG2, luciferase luminescence, HepG2 viability (AID 624349; in the data active = parasite load remaining mostly below about 12%, no sharp cut-off; inactive = mostly above about 10%;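 also: 100% = mean of DMSO negative control wells on the same plate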). The following applies: P. berghei liver stage in HepG2, luciferase luminescence, concentration not given here; parasite load remaining: stronger effect = lower value; viability: measured here: HepG2 viability without parasites.
Assay [2] relates to Hepatitis C virus NS3 helicase. Description: HCV NS3 helicase inhibitors, primary screen, biochemical, fluorescence polarization, LOPAC1280 library (AID 687035; in the data active = inhibition above about 37%). To be noted: Purified HCV NS3 helicase, Cy5-dT15 ssDNA binding fluorescence polarization; stronger effect = higher value; concentration not given here. A general note: Fluorescence polarisation rises when a labelled molecule tumbles more slowly, as on binding a larger partner.

Assay [3] in a line: Cy5 fluorescence quenching or enhancement artefacts, artefact control for HCV NS3 helicase inhibitor project, biochemical, LOPAC1280 (AID 687037). To be noted: Cy5-DNA-NS3h complex fluorescence interference counterscreen. (Counterscreens check selectivity or assay interference.)
A short description of assay [4]: Cy5 fluorescence interference with SSB-bound oligo, artefact control for HCV NS3 helicase inhibitor project, biochemical, NIH Clinical Collection, E. coli SSB (AID 743268).
Assay [5] concerns Hepatitis C virus NS3 helicase. Description: HCV NS3 helicase inhibitors, primary screen, biochemical, fluorescence polarization, NIH Clinical Collection (AID 743270). To be noted: NS3 helicase binding to Cy5-dT15 DNA, stronger effect = higher value, concentration not given here.
The target of assay [6] is Single-stranded DNA-binding protein (Escherichia coli (strain K12)) (UniProt P0AGE0). Description: E. coli SSB displacement from DNA, counter-screen for HCV NS3 helicase inhibitor project, biochemical, fluorescence polarization, NIH Clinical Collection (AID 743271; in the data active = inhibition above about 28%). The following applies: stronger effect = higher value, concentration not given here.
A short description of assay [7]: fluorescence interference in NS3h assay format, artefact control for HCV NS3 helicase inhibitor project, biochemical, NIH Clinical Collection (AID 743272).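 Also: HCV NS3 helicase with a Cy5 labelled single stranded DNA probe.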 The following applies: fluorescence interference counterscreen, stronger effect = lower value.
Assay [8] concerns Neuropilin-2 / VEGF-C interaction (human). Put plainly: inhibitors of NRP2–VEGF-C binding, biochemical, microplate binding format, z-score (AID 743281). To be noted: microplate NRP2/VEGF-C binding assay; stronger effect = lower value.
Assay [9] in a line: stimulators of nuclear beta-catenin in C2C12, primary screen, imaging, WNT3A-conditioned medium, mouse C2C12, NPC library (AID 1117326; in the data active = nuclear beta-catenin stimulation mostly above about 4.2%, no sharp cut-off; inactive = mostly below about 10%). The following applies: stronger effect = higher value.

Molecules are shown by their SMILES. Values joined by “and” are separate entries in the source; they are usually repeats but may differ in a detail not shown here. Equal entries are not always repeated. Some structures have more than one record in an assay (separate samples or runs), and their calls can disagree. Active and inactive are the calls of the source. Unless noted, no rule for the calls is given here.

By viability is commonly meant a read-out of living cells in per cent, often relative to untreated cells. By inhibition is commonly meant the drop in the measured response relative to a control, in per cent. On to `Nc1nnc(-c2cccc(Cl)c2Cl)c(N)n1`, for which, in assay [1], the parasite load remaining is 90.9% (inactive) and 119% (inactive) and 49.7% (inactive). In addition, in [1], the viability was 105% and 77.7% and 112%. Also, the inhibition was -5% (inactive) in [2], 0.4% (inactive) in [5] and -1.64% (inactive) in assay [6]. For the same compound, the fluorescence ratio (interference) in [3] was 1 (inactive). In addition, the fluorescence ratio was 1.03 (inactive) in assay [4] and 0.99 (inactive) in assay [7]. In addition, the z-score in assay [8] is -0.624 (inactive). Further, the nuclear beta-catenin stimulation in assay [9] (at 10 µM) is 0.7% (inactive); in [9] (stimulation, at 2 µM) it was 0.5%.

Regarding `CCN1CCCC1CNC(=O)c1cc(S(=O)(=O)CC)c(N)cc1OC` (stereo unspecified), the parasite load remaining in [1] was 79.8% (inactive). Besides, the viability in [1] worked out at 68.8%. The inhibition in [2] was -3% (inactive); in assay [5], 0.4% (inactive); in assay [6], -4.72% (inactive). The fluorescence ratio (interference) in assay [3] is 0.9 (inactive). In addition, the fluorescence ratio in assay [4] is 1.05 (inactive); in assay [7], 1.01 (inactive). Besides, in assay [8], the z-score is -0.283 (inactive). Further, the nuclear beta-catenin stimulation in assay [9] (at 10 µM) was -0.8% (inactive); in assay [9] (stimulation, at 2 µM), -0.8%.

Consider `CC(=O)OCC1=C(C(=O)O)N2C(=O)[C@@H](NC(=O)Cc3cccs3)[C@H]2SC1`, for which, in assay [1], the parasite load remaining was 98.3% (inactive) and 75.9% (inactive) and 62% (inactive); the viability is 104% and 75.3% and 99.8%. In addition, in [2], the inhibition was 0% (inactive). Moreover, in [3], the fluorescence ratio (interference) is 1 (inactive). Moreover, in [9] (at 10 µM), the nuclear beta-catenin stimulation is 2.4% (inactive). In addition, the nuclear beta-catenin stimulation in assay [9] (stimulation, at 2 µM) stood at 4.2%.

Regarding `CNCC(O)c1ccc(O)c(O)c1` (stereo unspecified), in assay [1], the parasite load remaining was 40.1% (inactive). Also, in assay [1], the viability was determined as 89%. Besides, the inhibition is 0% (inactive) in assay [2], -1.36% (inactive) in assay [5] and 15.5% (inactive) in assay [6]. Further, in [3], the fluorescence ratio (interference) was 1 (inactive). In addition, the fluorescence ratio in [4] and in [7] was 1.02 (inactive) throughout. Besides, the nuclear beta-catenin stimulation was -1.1% (inactive) in [9] (at 10 µM) and -0.9% in [9] (stimulation, at 2 µM).

For the compound `CCCC(C(=O)OCCN(CC)CC)(c1ccccc1)c1ccccc1`, in assay [1], the parasite load remaining was -0.02% (active) and 10.3% (inactive) and 0.005% (inactive); the viability was 85.1% and 64.2% and 90.3%. The inhibition in assay [2] was -6% (inactive). Moreover, in [3], the fluorescence ratio (interference) was 0.9 (inactive). For the same compound, the nuclear beta-catenin stimulation in assay [9] (at 10 µM) is 0% (inactive). The nuclear beta-catenin stimulation in [9] (stimulation, at 2 µM) worked out at 1.1%.

Take `C[C@H]1c2cccc(O)c2C(O)=C2C(=O)[C@]3(O)C(O)=C(C(N)=O)C(=O)[C@@H](N(C)C)[C@@H]3[C@@H](O)[C@@H]21`: in assay [1], the parasite load remaining was 95% (inactive) and 57.5% (inactive) and 31.3% (inactive); the viability was 76.2% and 97.6% and 73.5%. In assay [2], the inhibition was -1% (inactive). Besides, the fluorescence ratio (interference) in [3] was 1 (inactive). Besides, in assay [9] (at 10 µM), the nuclear beta-catenin stimulation is -0.3% (inactive). In assay [9] (stimulation, at 2 µM), the nuclear beta-catenin stimulation worked out at 3.8%.

Regarding `CCOC(=O)c1ncn2c1CN(C)C(=O)c1cc(F)ccc1-2`, the parasite load remaining in assay [1] is 6.63% (inactive) and 66.3% (inactive). Moreover, the viability in assay [1] is 73.1% and 107%. Besides, the inhibition in assay [2] was -4% (inactive); in assay [5], 1.98% (inactive); in [6], -0.1% (inactive). The fluorescence ratio (interference) in assay [3] is 1 (inactive). Moreover, the fluorescence ratio is 1.05 (inactive) in assay [4] and 0.99 (inactive) in assay [7]. The z-score in assay [8] was -0.197 (inactive). For the same compound, the nuclear beta-catenin stimulation was 0.8% (inactive) in assay [9] (at 10 µM) and -0.7% in assay [9] (stimulation, at 2 µM).

As to `Oc1ccc(C2CNCCc3c2cc(O)c(O)c3Cl)cc1` (stereo unspecified), the parasite load remaining in [1] is 97.3% (inactive) and 13% (inactive). Also, the viability in [1] is 74.7% and 61%. The inhibition is -3% (inactive) in [2], -1.98% (inactive) in [5] and -7.03% (inactive) in [6]. Also, the fluorescence ratio (interference) in [3] was 0.9 (inactive). The figures for the fluorescence ratio in [4] and in assay [7] were 0.73 (active) and 0.87 (inactive), respectively. Further, the z-score in [8] is 0.0254 (inactive). Also, the nuclear beta-catenin stimulation in assay [9] (at 10 µM) is 1.1% (inactive); in assay [9] (stimulation, at 2 µM), 7.9%.

On to `NC(=O)OCC(COC(N)=O)c1ccccc1`, for which, in assay [1], the parasite load remaining is 83.2% (inactive) and 111% (inactive). In addition, the viability in assay [1] is 105% and 75.3%. In addition, the inhibition in [2] is -1% (inactive); in [5] it was -2.77% (inactive); in assay [6] it was -3.18% (inactive). Further, the fluorescence ratio (interference) in assay [3] is 1 (inactive). The fluorescence ratio was 1.05 (inactive) in assay [4] and 0.9 (inactive) in assay [7]. Besides, the z-score in assay [8] is 0.0538 (inactive). Besides, the nuclear beta-catenin stimulation in [9] (at 10 µM) was -1.9% (inactive); in [9] (stimulation, at 2 µM), 0%.

As for `CC(=O)Oc1ccccc1C(=O)O`, in assay [1], the parasite load remaining was 80.4% (inactive) and 75.4% (inactive) and 33.3% (inactive); the viability is 71.3% and 95.3% and 127%. The inhibition in [2] was -3% (inactive). Further, in assay [3], the fluorescence ratio (interference) is 1 (inactive). Besides, the nuclear beta-catenin stimulation in [9] (at 10 µM) was -0.3% (inactive). The nuclear beta-catenin stimulation in assay [9] (stimulation, at 2 µM) was found to be 0.2%.

For the compound `CCc1c(C)[nH]c2c1C(=O)C(CN1CCOCC1)CC2` (stereo unspecified), the parasite load remaining in assay [1] is 36.3% (inactive) and 102% (inactive). Moreover, the viability in assay [1] was 89.9% and 75.4%. The inhibition is -4% (inactive) in assay [2], -1.36% (inactive) in assay [5] and 1.81% (inactive) in assay [6]. The fluorescence ratio (interference) in assay [3] is 0.9 (inactive). In addition, the values for the fluorescence ratio in assay [4] and in assay [7] were 1.09 (inactive) and 1.01 (inactive), respectively. Moreover, the nuclear beta-catenin stimulation in [9] (at 10 µM) was -1.2% (inactive); in [9] (stimulation, at 2 µM), -0.2%.

`Cc1nc2sccn2c(=O)c1CCN1CCC(=C(c2ccc(F)cc2)c2ccc(F)cc2)CC1`: in assay [1], the parasite load remaining is 16.8% (inactive). Moreover, the viability in assay [1] was found to be 91.8%. The inhibition in assay [2] is 0% (inactive). The fluorescence ratio (interference) in assay [3] is 0.9 (inactive). For the same compound, the nuclear beta-catenin stimulation in assay [9] (at 10 µM) was 13.4% (inactive); in assay [9] (stimulation, at 2 µM), 4.3%.

Turning to `CC(C(=O)O)c1ccc(CC2CCCC2=O)cc1` (stereo unspecified), in assay [1], the parasite load remaining is 108% (inactive). For the same compound, in assay [1], the viability came out at 79.1%. Moreover, the figures for the inhibition in assay [2], in assay [5] and in assay [6] were -4% (inactive), 5.94% (inactive) and 4.52% (inactive), respectively. Also, the fluorescence ratio (interference) in assay [3] is 1 (inactive). The figures for the fluorescence ratio in assay [4] and in assay [7] were 1.12 (inactive) and 1.09 (inactive), respectively. Further, the z-score in [8] is -0.224 (inactive). In addition, the nuclear beta-catenin stimulation in assay [9] (at 10 µM) is -1.5% (inactive); in assay [9] (stimulation, at 2 µM) it was -0.2%.
